Test results taken from PubChem BioAssay (NCI).
The panel holds about 79,000 compounds, 15% with a hit somewhere; the sample as a whole holds those more often. The source made the active and inactive calls. No stated cut-off is given here; in the data, active means growth inhibition above about 70%; inactive means the rest.

How the values were obtained:
[1] = NCI Yeast Anticancer Drug Screen. Data for the rad52 strain (AID 147);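 further: 0% = growth of vehicle-treated control cultures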; details: S. cerevisiae rad52 mutant growth inhibition, stronger effect = higher value
Summary of the method: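 Yeast strain carrying a DNA damage repair alteration was exposed to test compounds. Growth inhibition was measured relative to vehicle-treated controls.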

[2] = NCI Yeast Anticancer Drug Screen. Data for the wt1 strain (AID 149);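 further: 0% = growth of vehicle-treated wt1 cultures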; details: S. cerevisiae wt1 strain (SPY 50644) growth inhibition, stronger effect = higher value
Summary of the method: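 Yeast wt1 strain exposed to compounds; growth inhibition measured relative to vehicle-treated controls.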

[3] = NCI Yeast Anticancer Drug Screen. Data for the rad50EPP+ strain (AID 151);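 further: 0% = growth of vehicle-treated control cultures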; details: S. cerevisiae rad50 mutant strain, stronger effect = higher value
Summary of the method: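 Yeast strain carrying rad50 alteration (rad50EPP+) exposed to compounds; growth inhibition measured relative to vehicle-treated controls.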

[4] = NCI Yeast Anticancer Drug Screen. Data for the mgt1 strain (AID 153); details: S. cerevisiae mgt1 mutant growth inhibition, stronger effect = higher value
Summary of the method: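 Yeast mgt1 strain (DNA repair/cell-cycle alteration panel) exposed to compounds; growth inhibition measured relative to vehicle-treated controls.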

[5] = NCI Yeast Anticancer Drug Screen. Data for the rad50 strain (AID 155);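 further: 0% = growth of vehicle-only cultures of the same strain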; details: S. cerevisiae rad50 strain growth inhibition, stronger effect = higher value
Summary of the method: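 Yeast carrying a defined DNA repair defect were exposed to test compounds, and growth was compared with vehicle-treated controls to give percent inhibition.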

[6] = NCI Yeast Anticancer Drug Screen. Data for the rad14 strain (AID 159);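 further: 0% = growth of vehicle-treated control cultures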; details: S. cerevisiae rad14 strain growth inhibition, stronger effect = higher value
Summary of the method: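 Yeast cells carrying a defined DNA-repair defect were exposed to compounds, and growth inhibition was calculated relative to vehicle-treated control cultures.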

[7] = NCI Yeast Anticancer Drug Screen. Data for the sgs1 mgt1 strain (AID 161);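 further: 0% = growth of cultures given vehicle only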; details: S. cerevisiae sgs1 mgt1 strain, stronger effect = higher value
Summary of the method: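 Compounds are added to genetically altered yeast, and growth is compared with cultures given vehicle alone to give percent inhibition.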

[8] = NCI Yeast Anticancer Drug Screen. Data for the CLN2oe strain (AID 163);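 further: 0% = growth of vehicle-only control cultures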; details: S. cerevisiae CLN2oe strain, stronger effect = higher value
Summary of the method: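 Yeast cells carrying a defined cell-cycle control alteration were exposed to test compounds. Growth inhibition was scored against vehicle-treated control cultures.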

[9] = NCI Yeast Anticancer Drug Screen. Data for the cln2 rad14 strain (AID 165);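 further: 0% = growth equal to vehicle treated cultures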; details: S. cerevisiae cln2 rad14 strain, stronger effect = higher value
Summary of the method: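 Yeast carrying cln2 and rad14 alterations (cell cycle control and DNA damage repair) were exposed to compounds. Growth inhibition was measured against vehicle-treated controls.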

[10] = NCI Yeast Anticancer Drug Screen. Data for the bub3 strain (AID 167); details: S. cerevisiae bub3 mutant strain, stronger effect = higher value
Summary of the method: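 Compounds were applied to a genetically altered yeast strain carrying a cell-cycle control defect. Growth inhibition was scored against vehicle-treated controls.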

[11] = NCI Yeast Anticancer Drug Screen. Data for the mlh1 strain (AID 171);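 further: 0% = growth of vehicle-treated control cultures of the same strain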; details: S. cerevisiae mlh1 strain growth inhibition, stronger effect = higher value
Summary of the method: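 Yeast carrying a defined genetic alteration in DNA damage repair or cell cycle control were exposed to test compounds. Growth inhibition was measured relative to vehicle-treated controls.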

[12] = NCI Yeast Anticancer Drug Screen. Data for the sgs1 strain (AID 173);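 further: 0% = growth of vehicle-only control cultures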; details: S. cerevisiae sgs1 mutant, stronger effect = higher value
Summary of the method: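 Yeast mutant strains carrying defined defects in DNA damage repair or cell cycle control were exposed to test compounds. Growth inhibition was scored against vehicle-treated controls.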

[13] = NCI Yeast Anticancer Drug Screen. Data for the mlh1 rad18 strain (AID 175); details: S. cerevisiae mlh1 rad18 strain growth inhibition, stronger effect = higher value
Summary of the method: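 Growth inhibition of the yeast strain was measured after compound exposure and expressed relative to vehicle-treated controls. The strain carries defined defects in DNA damage repair.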

[14] = NCI Yeast Anticancer Drug Screen. Data for the rad18 strain (AID 177); details: S. cerevisiae rad18 mutant growth inhibition, stronger effect = higher value
Summary of the method: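 Yeast carrying a defined DNA damage repair alteration were exposed to compounds. Growth inhibition was expressed relative to vehicle-treated controls.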

[15] = NCI Yeast Anticancer Drug Screen. Data for the mec2-1 strain (AID 157); details: S. cerevisiae mec2-1 strain, stronger effect = higher value
Summary of the method: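 mec2-1 yeast strain, carrying an alteration in DNA damage repair or cell cycle control, was exposed to compounds; growth inhibition was measured relative to vehicle-treated controls.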

[16] = NCI Yeast Anticancer Drug Screen. Data for the wt2 strain (AID 169);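 further: 0% = growth of vehicle-treated yeast cultures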; details: S. cerevisiae wt2 strain growth inhibition, stronger effect = higher value
Summary of the method: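 Yeast cells were exposed to test compounds, and growth inhibition was measured relative to vehicle-treated controls.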

[17] = at 5.0 µM (retest, dose inferred, filed as 0.5)
[18] = at 50.0 µM (retest, dose inferred, filed as 5.0)

Measured: growth inhibition

CCCCCCCCCCCCCCCCCCNc1nc(=O)n(C2CC(OP(=O)(O)OCC3OC(n4cc(F)c(=O)[nH]c4=O)CC3O)C(CO)O2)cc1F (stereo not drawn)
active: [4]; at 100.0 µM 77% | [5]; [18] 88% | [5]; at 50.0 µM 83.9% | [5]; at 100.0 µM 88% | [7]; [18] 95% | [7]; at 50.0 µM 87.7% | [9]; at 50.0 µM 86.3% | [10]; [18] 93% | [11]; at 100.0 µM 75% | [12]; at 100.0 µM 78% | [13]; [18] 93% | [13]; at 50.0 µM 86% | [14]; at 100.0 µM 89%
inactive: [1]; at 1.2 µM 14% | [1]; at 3.7 µM 12% | [1]; at 11.0 µM -1% | [1]; at 33.0 µM 11% | [1]; at 100.0 µM 66% | [2]; at 1.2 µM 4% | [2]; at 3.7 µM -4% | [2]; at 11.0 µM -13% | [2]; at 33.0 µM -8% | [2]; at 100.0 µM 46% | [3]; at 1.2 µM 9% | [3]; at 3.7 µM 12% | [3]; at 11.0 µM 7% | [3]; at 33.0 µM 8% | [3]; at 100.0 µM 23% | [4]; at 1.2 µM 25% | [4]; at 3.7 µM 8% | [4]; at 11.0 µM -1% | [4]; at 33.0 µM 32% | [5]; at 1.2 µM 27% | [5]; at 3.7 µM 28% | [5]; [17] 34% | [5]; at 11.0 µM 22% | [5]; at 33.0 µM 37% | [6]; at 1.2 µM 9% | [6]; at 3.7 µM 0% | [6]; at 11.0 µM 3% | [6]; at 33.0 µM -4% | [6]; at 100.0 µM 51% | [7]; [17] 59% | [8]; at 1.2 µM -23% | [8]; at 3.7 µM -33% | [8]; at 11.0 µM -42% | [8]; at 33.0 µM -9% | [8]; at 100.0 µM 54% | [9]; [17] 7% | [9]; [18] 68% | [10]; at 1.2 µM 4% | [10]; at 3.7 µM 5% | [10]; [17] 15% | [10]; at 11.0 µM -27% | [10]; at 33.0 µM -10% | [10]; at 50.0 µM 68.3% | [10]; at 100.0 µM 40% | [11]; at 1.2 µM 10% | [11]; at 3.7 µM 19% | [11]; at 11.0 µM 7% | [11]; at 33.0 µM 18% | [12]; at 1.2 µM 1% | [12]; at 3.7 µM -5% | [12]; at 11.0 µM -9% | [12]; at 33.0 µM 22% | [13]; [17] 34% | [14]; at 1.2 µM 9% | [14]; at 3.7 µM -9% | [14]; at 11.0 µM -16% | [14]; at 33.0 µM 35%

O=C(O)C(=Cc1ccc(-c2ccccc2)cc1)C(=O)O
inactive: [1]; at 1.2 µM 6% | [1]; at 3.7 µM 10% | [1]; at 11.0 µM 24% | [1]; at 33.0 µM 50% | [2]; at 1.2 µM 2% | [2]; at 3.7 µM 4% | [2]; at 11.0 µM 16% | [2]; at 33.0 µM 55% | [3]; at 1.2 µM -1% | [3]; at 3.7 µM -1% | [3]; at 11.0 µM -1% | [3]; at 33.0 µM 6% | [3]; at 100.0 µM 25% | [5]; at 1.2 µM 0% | [5]; at 3.7 µM -5% | [5]; [17] 2% | [5]; at 11.0 µM 11% | [5]; at 33.0 µM 54% | [5]; [18] 23% | [5]; at 50.0 µM 60.1% | [15]; at 1.2 µM 4% | [15]; at 3.7 µM 7% | [15]; [17] -7% | [15]; at 11.0 µM 30% | [15]; at 33.0 µM 60% | [15]; [18] 63% | [15]; at 50.0 µM 46.5% | [6]; at 1.2 µM 5% | [6]; at 3.7 µM 8% | [6]; at 11.0 µM 17% | [6]; at 33.0 µM 46% | [7]; [17] 4% | [7]; [18] 24% | [7]; at 50.0 µM 31.5% | [8]; at 1.2 µM 5% | [8]; at 3.7 µM 7% | [8]; at 11.0 µM 22% | [8]; at 33.0 µM 56% | [9]; [17] 46% | [9]; [18] 27% | [9]; at 50.0 µM 23.7% | [10]; at 1.2 µM 1% | [10]; at 3.7 µM 1% | [10]; [17] -10% | [10]; at 11.0 µM 24% | [10]; [18] 43% | [16]; at 1.2 µM 0% | [16]; at 3.7 µM 3% | [16]; at 11.0 µM 17% | [16]; at 33.0 µM 61% | [11]; at 1.2 µM 3% | [11]; at 3.7 µM 5% | [11]; at 11.0 µM 23% | [11]; at 33.0 µM 69% | [12]; at 1.2 µM 3% | [12]; at 3.7 µM 7% | [12]; at 11.0 µM 26% | [13]; [17] -2% | [13]; [18] 19% | [14]; at 1.2 µM 3% | [14]; at 3.7 µM 7% | [14]; at 11.0 µM 20%
active: [1]; at 100.0 µM 87% | [2]; at 100.0 µM 88% | [5]; at 100.0 µM 88% | [15]; at 100.0 µM 92% | [6]; at 100.0 µM 90% | [8]; at 100.0 µM 88% | [10]; at 33.0 µM 72% | [10]; at 50.0 µM 71.8% | [10]; at 100.0 µM 93% | [16]; at 100.0 µM 89% | [11]; at 100.0 µM 94% | [12]; at 33.0 µM 72% | [12]; at 100.0 µM 92% | [13]; at 50.0 µM 70.9% | [14]; at 33.0 µM 70% | [14]; at 100.0 µM 91%

CCCCCCCCCCCCOCCOCCOCC(N)=O
active: [1]; at 33.0 µM 97% | [1]; at 100.0 µM 96% | [2]; at 33.0 µM 95% | [2]; at 100.0 µM 94% | [3]; at 100.0 µM 80% | [5]; at 33.0 µM 97% | [5]; at 50.0 µM 91.2% | [5]; at 100.0 µM 95% | [15]; at 33.0 µM 97% | [15]; at 50.0 µM 92.5% | [15]; at 100.0 µM 95% | [6]; at 33.0 µM 97% | [6]; at 100.0 µM 94% | [7]; [18] 98% | [7]; at 50.0 µM 93.3% | [8]; at 33.0 µM 96% | [8]; at 100.0 µM 93% | [9]; [18] 97% | [9]; at 50.0 µM 89.5% | [10]; at 33.0 µM 97% | [10]; [18] 97% | [10]; at 50.0 µM 91.5% | [10]; at 100.0 µM 94% | [16]; at 33.0 µM 97% | [16]; at 100.0 µM 96%
inactive: [1]; at 1.2 µM 15% | [1]; at 3.7 µM -11% | [1]; at 11.0 µM 1% | [2]; at 1.2 µM -39% | [2]; at 3.7 µM -39% | [2]; at 11.0 µM -41% | [3]; at 1.2 µM -14% | [3]; at 3.7 µM -20% | [3]; at 11.0 µM -11% | [3]; at 33.0 µM 10% | [5]; at 1.2 µM 6% | [5]; at 3.7 µM -1% | [5]; [17] 36% | [5]; at 11.0 µM 10% | [5]; [18] 36% | [15]; at 1.2 µM -6% | [15]; at 3.7 µM -6% | [15]; [17] 39% | [15]; at 11.0 µM 16% | [15]; [18] 29% | [6]; at 1.2 µM -9% | [6]; at 3.7 µM -11% | [6]; at 11.0 µM -17% | [7]; [17] 5% | [8]; at 1.2 µM -15% | [8]; at 3.7 µM -18% | [8]; at 11.0 µM -13% | [9]; [17] 61% | [10]; at 1.2 µM -6% | [10]; at 3.7 µM 1% | [10]; [17] 21% | [10]; at 11.0 µM -13% | [16]; at 1.2 µM -26% | [16]; at 3.7 µM -20% | [16]; at 11.0 µM -12%
